# Rows were chosen to be rich in hits. Some 21% of all compounds tested hit in one or more screens of this group.
# NS1 function inh: qHTS Assay for Inhibitors of Influenza NS1 Protein Function. 270,000 compounds, 0.4% hits. Potency, µM (top dose mostly 46.1 µM), inactives show top-dose activity, positive = more growth; calls by dose curve; further: potency means the concentration at half of the fitted maximal effect; actives are rising curves; nearly all actives have a fitted effect of over 50% in size
#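 Read-out: OD600 growth recovery of NS1-expressing budding yeast. Cells grown overnight at 30C in -URA glucose medium, washed, resuspended and diluted 1:100 in 2% galactose assay medium, pH 6.0. Same strain lacking NS1 served as positive control.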
# Cycloheximide cs: Cycloheximide Counterscreen for Small Molecule Inhibitors of Shiga Toxin; 300,000 compounds, 12% hits; cell reporter, cycloheximide protein synthesis inhibition counterscreen; max response, %; in the data active means max response mostly above about 13%, no sharp cut-off; inactive means mostly below about 14%; further: read at 38.3 µM for the half of the compounds with a filed dose; 0% is about no effect
# Pf growth 96h: Primary qHTS for delayed death inhibitors of the malarial parasite plastid, 96 hour incubation | P. falciparum luciferase reporter growth, 96 h | Potency, µM (doses to about 28.7 µM), for inactives: at the top dose activity change, negative = inhibition, hits mostly inhibitors | 320,000 compounds, 6.9% hits; further: potency means the concentration at half of the fitted maximal effect; on the % scale 0 is the no-effect control and ±100 the full control effect
#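 Erythrocytes infected with luciferase-expressing P. falciparum were dispensed at 2% hematocrit and 0.05% parasitemia (final), then incubated with compounds 96 hours at 37 C in 5% CO2. Luminescence after detection reagent addition reported growth.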
# SARS PLP yeast: qHTS of Yeast-based Assay for SARS-CoV PLP. S. cerevisiae expressing SARS-CoV PLpro, growth rescue. Potency, µM (doses to about 32.9 µM), for inactives: top-dose activity, positive = growth rescue, most hits filed as activators. 330,000 compounds, 0.19% hits. AID 485353, 2010; calls by dose curve; further: potency means the concentration at half of the fitted maximal effect; 0% is about no effect; nearly all actives have a fitted effect of over 55% in size
# Shiga toxin inh: A qHTS for Small Molecule Inhibitors of Shiga Toxin; Vero cells, Shiga toxin protein synthesis inhibition reporter; inhibition, % at 38.7 µM; 290,000 compounds, 9.2% hits; AID 2315, 2010; in the data active means inhibition mostly above about 28%, no sharp cut-off; inactive means mostly below about 43%; further: 0% is about no effect
# Pf growth 48h: Primary qHTS for delayed death inhibitors of the malarial parasite plastid, 48 hour incubation; P. falciparum luciferase growth in erythrocytes, 48 h; AID 504832, 2011; Potency, µM (series often up to 28.7 µM), inactives show top-dose activity change, negative = inhibition, actives largely listed as inhibitors; 310,000 compounds, 5.9% hits; further: potency means the concentration at half of the fitted maximal effect; on the % scale 0 is the no-effect control and ±100 the full control effect
#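 Compounds are pin-transferred into medium, infected erythrocytes (2% hematocrit, 0.1% parasitemia final) are added, and plates sit one parasite generation at 37 C in 5% CO2. Detection reagent is then added and luminescence measured.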
# * marks the source's active call; other numbers are inactive results; i = inactive; ? = inconclusive; nt = no result given; [ ] = dose if it differs, or a comment. Unless noted, the call rests on the fitted dose curve; in most records, active means well fitted inhibition curve with a large enough effect; inconclusive means small, poorly fitted or top-dose-only effect, or another doubt; inactive means no such curve, though single readings can be large or run the other way.
SMILES,NS1 function inh,Cycloheximide cs,Pf growth 96h,SARS PLP yeast,Shiga toxin inh,Pf growth 48h
COc1ccc(C(C#N)N2CCC(c3ccccc3)=N2)cc1OC (stereo not given),4%,17*,-1%,-2%,27,8%
CSc1nnc(-c2ccc(F)cc2)o1,-2%,15,nt,-1%,14,?
COC(=O)N1N=C(c2ccccc2)CC1(O)C(F)(F)F (stereo not given),0%,39*,63%,3%,106*,77%
O=C(Nc1ccccc1O)c1ccc(C(=O)c2ccccc2)o1,-13%,27*,?,-7%,35*,8.3µM*
COc1ccc(C(C(=O)NC2CCCC2)N(C(=O)c2csnn2)C2CCCC2)cc1 (stereo not given),8%,-5,?,-1%,3,-18%
CC1CCCCC1NC(=O)COc1cccnc1[N+](=O)[O-] (stereo not given),nt,nt,nt,-1%,nt,nt
O=[N+]([O-])c1ccc(NCc2ccc(Cl)cc2)nc1,-5%,39*,93%,-2%,63*,295%
NS(=O)(=O)c1cnccc1Nc1ccc(Cl)c(Cl)c1,-18%,-3,?,19%,1,-7%
Cc1ccc2oc(C(=O)NCC(c3ccco3)N(C)C)c(C)c2c1 (stereo not given),-6%,41*,45%,2%,75*,23%
NC(=NCCCCCCN=C(N)/N=C(\N)Nc1ccc(Cl)cc1)/N=C(\N)Nc1ccc(Cl)cc1,-125%,-13,?,-37%,-20,0.33µM*
O=C(Nc1ccccc1)N1CCCN(c2c(Cl)cncc2Cl)CC1,-4%,-1,?,-2%,-15,?
Cc1ccc(NC(=O)NCc2cccnc2)cc1Cl,1%,32*,-4%,-5%,39*,18%
Cc1cc(C)c(C)c(S(=O)(=O)Nc2ccccc2C(=O)NN2CCOCC2)c1C,nt,nt,nt,1%,nt,nt
COC(=O)c1cnc(N2CCCN(S(=O)(=O)c3ccc(C(F)(F)F)cc3)CC2)nc1C(F)(F)F,1%,-1,16%,1%,10,-22%
Cc1ccc(S(=O)(=O)N2c3ccccc3OCC2c2ccccc2)cc1 (stereo not given),12%,10,?,-9%,2,2.6µM*
Cc1cccc(C(=O)N2CCN(S(=O)(=O)N3CCCCCC3)CC2)c1,-1%,-6,45%,1%,-5,28%
Cc1ccc2nc(Nc3nc(CSc4nnc(C)s4)cc(=O)[nH]3)nc(C)c2c1,9%,-3,3.3µM*,0%,25,?
COc1ccc(N(CCCN2C(=O)c3cccc4cccc(c34)C2=O)C(=O)c2cccs2)cc1,12%,1,?,?,-9,-13%
CCCCOc1ccc(-c2c(C#N)c(N)nc(SCC(N)=O)c2C#N)cc1,?,-1,?,12%,-4,?
COc1cccc(CN2C(=O)CCC2(C)C(=O)NC2CCCC2)c1 (stereo not given),4%,-2,12%,-4%,-7,nt
N#Cc1cnn2c(C(F)(F)F)cc(-c3ccccc3)nc12,-18%,-3,236%,-3%,-24,10µM*
O=C(CSc1ccc2ccccc2n1)c1ccccc1,-2%,53*,67%,-6%,90*,56%
CC(=O)N1CCN(c2ccc(NC(=O)c3ccccc3Cl)cc2)CC1,6%,-1,88%,-4%,3,20%
NC(=O)Nc1ccccc1C(=O)Nc1ccc2ccccc2c1,21%,-2,49%,-3%,nt,59%
Cc1cc(=O)[nH]c(SCC(=O)Nc2ccc3c(c2)OCCO3)n1,0%,-2,?,1%,-14,?
SMILES,NS1 function inh,Cycloheximide cs,Pf growth 96h,SARS PLP yeast,Shiga toxin inh,Pf growth 48h
O=C(CCCc1ccccc1)NCc1cn2ccsc2n1,-6%,17*,15%,0%,15,14%
Cc1ccc(C2NC(=O)c3c(sc4c3CCN(C)C4)N2)o1 (stereo not given),-33%,-2,3.7µM*,-6%,-13,nt
Fc1ccccc1/C=N/Nc1nc(-c2ccccn2)nc2ccccc12,6%,1,?,-2%,1,2.3µM*
O=C(Nc1ccc(Br)cc1)N1CCCC(O)C1 (stereo not given),nt,24*,26%,1%,70,128%
O=C(NCCCNC(=O)c1cnccn1)c1cccc(F)c1,-1%,-5,?,-1%,-2,20%
Cc1cc2c(c(=O)n1Cc1ccccc1)C1O[C@](c3ccsc3)(Cc3cc(C#N)ccc31)O2,29%,-1,22%[5.75 µM],-2%[6.58 µM],i,1.7µM*
CC(=O)Nc1ccc(C(=O)NNC(=O)c2ccc(Cl)cc2)cc1,2%,-2,7%,13%,8,49%
COc1ccc(-c2nnc(-c3cc4ccccc4oc3=O)o2)cc1,22%,10,12µM*,20%,15,13%
COC(CNc1ncnc2sc(-c3ccccc3)cc12)OC,2%,14,38%,1%,26,32%
O=C(CNCCO)Nc1ccc(F)c(Cl)c1,nt,-4,13%,3%,12,89%
COC(=O)c1c(-c2ccc(S(C)(=O)=O)cc2)sc2ccc(OC)cc12,nt,nt,nt,5%,nt,nt
C=CCC1(/C=N/O)CCOC(C)(C)C1 (stereo not given),1%,1,34%,0%,8,7%
O=C(Cc1ccc(NS(=O)(=O)c2cccc(C(F)(F)F)c2)cc1)NCCN1CCOCC1,nt,nt,-14%,-4%,nt,?
Cc1ccc(S(=O)(=O)CCC(=O)Nc2nnc(-c3cccs3)o2)cc1,nt,nt,?,3%,nt,-8%
O=C(N/N=C/c1cccc2cccnc12)c1ccccc1O,-66%,32*,0%,-3%,84*,?
O=C(Cc1sc(Nc2ccccc2)nc1-c1ccccc1)NCc1ccccc1,?,31*,-85%,0%,63*,-23%
COc1ccc(OC)c(NC(=O)NC2CCCc3ccccc32)c1 (stereo not given),5%,-4,?,-4%,15,?
Cc1nccn1S(=O)(=O)c1ccc(Br)cc1Br,-7%,-3,13µM*,-9%,-1,1.9µM*
O=[N+]([O-])c1ccc(N2CCN(CC3CCCCC3)CC2)cc1,-5%,-4,-7%,-4%,nt,21%
Cc1nn(-c2ccccc2)c(N)c1C(c1ccccc1)c1c(C)nn(-c2ccccc2)c1N,8%,-1,13µM*,4%,-10,?
COC(=O)c1ccc(NC(=O)CSc2nc3cccnc3n2C)cc1,5%,-3,117%,-10%,-12,?
